# Only a selection was taken, and the strongest signals are over-represented in it overall.
# B1: Clone730PsrP (Streptococcus pneumoniae) (protein)
# chain: MDHHHHHHHHHHASENLYFQGAMVVGSQTAAATEATAKKVEEDRKKPASDYVASVTNVNLQSYAKRRKRSVDSIEQLLASIKNAAVFSGNTIVNGAPAINASLNIAKSETKVYTGEGVDSVYRVPIYYKLKVTNDGSKLTFTYTVTYVNPKTNDLGNISSMRPGYSIYNSGTSTQTMLTLGSDLGKPSGVKNYITDKNGRQVLSYNTSTMTTQGSGYTWGNGAQMNGFFAKKGYGLTSSWTVPITGTDTSFTFTPYAARTDRIGINYFNGGGKVVESSTT
# Experiments:
# Assay in all cases: glycan array binding signal (z-score within array); higher = stronger binding
# Conditions in all cases: glycan notation: IUPAC condensed, linker removed
# [1] = target: Fuc(a1-2)Gal
# Summary of the method: (§1)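 The binding signal is a Z-score computed within each array. Data were drawn from 3228 arrays in the Consortium for Functional Glycomics database, restricted to those with a known protein sequence. Scores were averaged over arrays of the same protein sequence at different concentrations or buffers, and over linkers, and negative values can be taken as non-binding.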
# [2] = target: Fuc(a1-2)Gal(b1-3)GlcNAc(b1-3)[Fuc(a1-2)Gal(b1-3)GlcNAc(b1-6)]GalNAc
# Summary of the method: as §1
# [3] = target: Fuc(a1-2)Gal(b1-3)[Fuc(a1-4)]GlcNAc(b1-2)Man(a1-3)[Fuc(a1-2)Gal(b1-3)[Fuc(a1-4)]GlcNAc(b1-2)Man(a1-6)]Man(b1-4)GlcNAc(b1-4)[Fuc(a1-6)]GlcNAc(b1-4)[Fuc(a1-6)]GlcNAc
# Summary of the method: as §1
# [4] = target: Fuc(a1-2)Gal(b1-4)GlcNAc(b1-2)Man(a1-3)[Fuc(a1-2)Gal(b1-4)GlcNAc(b1-2)Man(a1-6)]Man(b1-4)GlcNAc(b1-4)GlcNAc
# Summary of the method: as §1
# [5] = target: Fuc(a1-2)Gal(b1-4)GlcNAc(b1-6)GalNAc
# Summary of the method: as §1
# [6] = target: Fuc(a1-2)Gal6S(b1-4)Glc
# Summary of the method: as §1
# [7] = target: Fuc(a1-2)[Gal(a1-3)]Gal(b1-4)[Fuc(a1-3)]GlcNAc(b1-3)GalNAc
# Summary of the method: as §1
# [8] = target: Fuc(a1-2)[GalNAc(a1-3)]Gal(b1-4)GlcNAc(b1-2)Man(a1-3)[Fuc(a1-2)[GalNAc(a1-3)]Gal(b1-4)GlcNAc(b1-2)Man(a1-6)]Man(b1-4)GlcNAc(b1-4)[Fuc(a1-6)]GlcNAc
# Summary of the method: as §1
# [9] = target: Fuc(a1-2)[GalNAc(a1-3)]Gal(b1-4)[Fuc(a1-3)]GlcNAc(b1-3)GalNAc
# Summary of the method: as §1
# [10] = target: Fuc(a1-3)[GalNAc(b1-4)]GlcNAc
# Summary of the method: as §1
# [11] = target: Fuc(a1-3)[GalNAc(b1-4)]GlcNAc6S
# Summary of the method: as §1
# [12] = target: Gal(a1-2)Gal
# Summary of the method: as §1
# [13] = target: Gal(a1-3)Gal(b1-4)GlcNAc(b1-6)GalNAc
# Summary of the method: as §1
# [14] = target: Gal(b1-3)GalNAc(b1-4)[Neu5Ac(a2-3)]Gal(b1-4)Glc
# Summary of the method: as §1
# [15] = target: Gal(b1-3)GlcNAc(b1-2)[Gal(b1-3)GlcNAc(b1-6)]Man(a1-6)[Gal(b1-3)GlcNAc(b1-2)Man(a1-3)]Man(b1-4)GlcNAc(b1-4)GlcNAc
# Summary of the method: as §1
# [16] = target: Gal(b1-3)GlcNAc(b1-3)Gal(b1-4)GlcNAc(b1-2)Man(a1-3)[Gal(b1-3)GlcNAc(b1-3)Gal(b1-4)GlcNAc(b1-2)Man(a1-6)]Man(b1-4)GlcNAc(b1-4)GlcNAc
# Summary of the method: as §1
# [17] = target: Gal(b1-3)GlcNAc(b1-3)Gal(b1-4)[Fuc(a1-3)]GlcNAc(b1-6)[Gal(b1-3)GlcNAc(b1-3)]Gal(b1-4)Glc
# Summary of the method: as §1
# [18] = target: Gal(b1-3)GlcNAc(b1-6)GalNAc
# Summary of the method: as §1
# [19] = target: Gal(b1-3)[Neu5Ac(a2-6)]GalNAc
# Summary of the method: as §1
# [20] = target: Gal(b1-4)GalNAc(a1-3)[Fuc(a1-2)]Gal(b1-4)GlcNAc
# Summary of the method: as §1
# [21] = target: Gal(b1-4)GlcNAc(b1-2)Man(a1-3)[Gal(b1-4)GlcNAc(b1-2)Man(a1-6)][GlcNAc(b1-4)]Man(b1-4)GlcNAc(b1-4)[Fuc(a1-6)]GlcNAc
# Summary of the method: as §1
# [22] = target: Gal(b1-4)GlcNAc(b1-2)[Gal(b1-4)GlcNAc(b1-4)]Man(a1-3)[Gal(b1-4)GlcNAc(b1-2)Man(a1-6)]Man(b1-4)GlcNAc(b1-4)GlcNAc
# Summary of the method: as §1
# [23] = target: Gal3S(b1-4)GlcNAc
# Summary of the method: as §1
# [24] = target: Gal3S(b1-4)[Fuc(a1-3)]GlcNAc
# Summary of the method: as §1
# [25] = target: Gal3S6S(b1-4)GlcNAc6S
# Summary of the method: as §1
# [26] = target: Gal4S6S(b1-4)GlcNAc
# Summary of the method: as §1
binder,measurement,setting,value
B1,glycan array binding signal (z-score),[1],0.412
same,glycan array binding signal (z-score),[2],1.96
same,glycan array binding signal (z-score),[3],-0.364
same,glycan array binding signal (z-score),[4],-0.472
same,glycan array binding signal (z-score),[5],1.79
same,glycan array binding signal (z-score),[6],-0.11
same,glycan array binding signal (z-score),[7],-0.513
same,glycan array binding signal (z-score),[8],2.17
same,glycan array binding signal (z-score),[9],0.059
same,glycan array binding signal (z-score),[10],0.389
same,glycan array binding signal (z-score),[11],0.499
same,glycan array binding signal (z-score),[12],-0.461
same,glycan array binding signal (z-score),[13],-0.459
same,glycan array binding signal (z-score),[14],2.82
same,glycan array binding signal (z-score),[15],19.3
same,glycan array binding signal (z-score),[16],-0.281
same,glycan array binding signal (z-score),[17],-0.518
same,glycan array binding signal (z-score),[18],-0.605
same,glycan array binding signal (z-score),[19],-0.508
same,glycan array binding signal (z-score),[20],-0.441
same,glycan array binding signal (z-score),[21],-0.249
same,glycan array binding signal (z-score),[22],-0.616
same,glycan array binding signal (z-score),[23],0.189
same,glycan array binding signal (z-score),[24],0.82
same,glycan array binding signal (z-score),[25],-0.38
same,glycan array binding signal (z-score),[26],-0.324

# From the supplement of paper PMC8728848
